The values that follow come from PubChem BioAssay (Tox21).

Results filed as inconclusive are left out. Calls of active or inactive are those of the source. Calls come from the whole dose curve.
% is set by controls: 0 for no effect and ±100 for the full control effect.

A short description of the first assay: p53 small molecule agonists, cell-based qHTS assay with rat liver microsomes (AID 1963578). Conditions: HCT-116 p53RE-bla, beta-lactamase ratio, 16 h; series mostly up to 66 µM; activation: at the top concentration. The method in brief:
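Rat liver microsome activation: microsomes 0.5 mg/mL, NADPH 0.5 mg/mL final; p53RE-bla cells, 16 h 37 C; LiveBLAzer readout, 2 h RT dark.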
Background: In qHTS, concentration-response curves come from the screen itself.
Turning to `CCCCCl`, the “activation” value is 4% (inactive).
In the case of `CCOC(=O)OC1=C(c2cc(C)ccc2C)C(=O)NC12CCC(OC)CC2` (configuration not stated), the “activation” value was -0.685% (inactive).
On the same count and under the same terms, then `C[N+]1(C)[C@@H]2CC[C@H]1CC(OC(=O)C(CO)c1ccccc1)C2` (some centres not stated), with -1.37% [at 30.3 µM] (inactive); and `O=CC(Br)(Br)Br`, with -7.54% (inactive); and `Cc1nnc2n1-c1sc(CCC(=O)N3CCOCC3)cc1C(c1ccccc1Cl)=NC2`, with 0.665% [at 30.3 µM] (inactive).
Consider `CC(Oc1cccc(Cl)c1)C(=O)O` (configuration not stated), for which the “activation” value is -3.47% (inactive).
On the same count and under the same terms, then `N#CC(CCc1ccc(Cl)cc1)(Cn1cncn1)c1ccccc1` (configuration not stated), with 1.84% (inactive).
Still for that read-out and setting: then `CCC(CC)(CNC(=O)CCCO)c1cccc(OC)c1`, with -0.906% [at 30.3 µM] (inactive).
On to `CC[C@H](C)[C@H]1O[C@]2(C=C[C@@H]1C)C[C@@H]1C[C@@H](C/C=C(\C)[C@@H](O[C@H]3C[C@H](OC)[C@@H](O[C@H]4C[C@H](OC)[C@@H](O)[C@H](C)O4)[C@H](C)O3)[C@@H](C)/C=C/C=C3\CO[C@@H]4[C@H](O)C(C)=C[C@@H](C(=O)O1)[C@]34O)O2`, for which the “activation” value was 8.91% [at 30.3 µM] (inactive).
Same read-out and setting: then `CC[C@@H](CO)NC(=O)[C@@H]1C=C2c3cccc4[nH]cc(c34)C[C@H]2N(C)C1`, with 0.432% [at 30.3 µM] (inactive).
As to `CC(C)C(=O)Cl`, the “activation” value is -3.4% (inactive).
On the same count and under the same terms, then `CN(C)c1ccc(N)cc1`, with -2.04% (inactive).
Take `CCOc1ccc(C(C)(C)COCc2cccc(Oc3ccccc3)c2)cc1`: the “activation” value was 1.31% (inactive).
Take `O=[Se]=O`: the “activation” value was -0.0496% [at 30.3 µM] (inactive).
As for `O=C(N[C@H]1N=C(c2ccccc2F)c2cccc3c2N(CC3)C1=O)c1cc2ccccc2[nH]1`, the “activation” value was 13.4% [at 30.3 µM] (inactive).
Same read-out and setting: the figure for `C[C@@H]1CC2=CC(=O)CC[C@@H]2[C@H]2CC[C@@]3(C)[C@@H](CC[C@]3(C)O)[C@@H]21` is 1.2% [at 30.3 µM] (inactive); for `COC(=O)c1ccccc1S(=O)(=O)NC(=O)N(C)c1nc(C)nc(OC)n1` it is 4.15% (inactive); for `CC(C)(C)c1ccc(CSc2cnn(C(C)(C)C)c(=O)c2Cl)cc1` it is 0.287% (inactive).
On the same count and under the same terms, the figure for `C=C1C[C@@H]2[C@H](CC[C@]3(C)C(=O)CC[C@@H]23)[C@@]2(C)C=CC(=O)C=C12` is 0.279% [at 30.3 µM] (inactive); for `C=CCOC(C)=O` it is 0.21% (inactive).
Still for that read-out and setting: the figure for `Cc1ccc(-c2c(Cl)nc(C#N)n2S(=O)(=O)N(C)C)cc1` is -1.15% (inactive); for `FC(F)OC(F)(F)C(F)Cl` (configuration not stated) it is 0.003% (inactive).

A further assay can be described thus: p53 small molecule agonists, cell-based qHTS assay with human liver microsomes: qHTS cell viability counter screen (AID 1963579). Note: nearly all actives have a fitted effect of over 45% in size. Note: potency is the fitted concentration of half-maximal effect. Conditions: p53RE-bla HCT-116 viability, ATP luminescence, 16 h, HLM; series mostly up to 66 µM; activity change, negative = cytotoxicity: at the top concentration. The method in brief: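 Luminescent CellTiter-Glo read-out, 30 min at room temperature, gauged cytotoxicity in p53RE-bla cells exposed 16 h at 37 C to DMSO-dissolved compounds with metabolic activation by human liver microsomes and NADPH, each 0.5 mg/mL final.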
For `C=COC(C)=O`, the “activity change, negative = cytotoxicity” value was -0.95% (inactive).
On the same count and under the same terms, the figure for `CCCCCl` is -0.117% (inactive); for `OC(c1ccc(F)cc1)(c1cncnc1)c1ccccc1Cl` (configuration not stated) it is 2.41% (inactive).
In the case of `CCOC(=O)OC1=C(c2cc(C)ccc2C)C(=O)NC12CCC(OC)CC2` (configuration not stated), the Potency was 40.8 µM (active).
For `NNCCO`, the “activity change, negative = cytotoxicity” value is -1.51% (inactive).
The same measure, in the same setting: the figure for `Nc1c(Br)cc(Br)c2c1C(=O)c1ccccc1C2=O` is 2.22% [at 13.5 µM] (inactive).
Take `O=S(=O)(Cl)c1ccccc1`: the “activity change, negative = cytotoxicity” value was -0.17% (inactive).
Still for that read-out and setting: then `Cc1nnc2n1-c1sc(CCC(=O)N3CCOCC3)cc1C(c1ccccc1Cl)=NC2`, with 21.9% [at 30.3 µM] (inactive).
On to `O=Cc1ccc2c(c1)OCO2`, for which the “activity change, negative = cytotoxicity” value was 0.451% (inactive).
In the case of `CCN(CC)C(=S)[S-].CCN(CC)C(=S)[S-].[Zn+2]`, the Potency is 3.21 µM (active).
Consider `CC(Oc1cccc(Cl)c1)C(=O)O` (configuration not stated), for which the “activity change, negative = cytotoxicity” value was -1.36% (inactive).
For `N#CC(CCc1ccc(Cl)cc1)(Cn1cncn1)c1ccccc1` (configuration not stated), the “activity change, negative = cytotoxicity” value is -32.2% (inactive).
For `CCCSP(=S)(OCC)Oc1ccc(Cl)cc1Cl` (configuration not stated), the “activity change, negative = cytotoxicity” value is -1.06% (inactive).
On the same count and under the same terms, the figure for `CC(C)(C)c1cc([N+](=O)[O-])cc([N+](=O)[O-])c1O` is 15.5% (inactive); for `Cc1cnc2c(C(=O)O)c(Cl)ccc2c1` it is 6.89% (inactive).
As for `CC[C@H](C)[C@H]1O[C@]2(C=C[C@@H]1C)C[C@@H]1C[C@@H](C/C=C(\C)[C@@H](O[C@H]3C[C@H](OC)[C@@H](O[C@H]4C[C@H](OC)[C@@H](O)[C@H](C)O4)[C@H](C)O3)[C@@H](C)/C=C/C=C3\CO[C@@H]4[C@H](O)C(C)=C[C@@H](C(=O)O1)[C@]34O)O2`, the “activity change, negative = cytotoxicity” value was 8.07% [at 30.3 µM] (inactive).
With `CC[C@@H](CO)NC(=O)[C@@H]1C=C2c3cccc4[nH]cc(c34)C[C@H]2N(C)C1`, the “activity change, negative = cytotoxicity” value was -0.72% [at 30.3 µM] (inactive).
The same measure, in the same setting: the figure for `CC(C)C(=O)Cl` is 8.33% (inactive).
In the case of `CN(C)c1ccc(N)cc1`, the Potency is 35.5 µM (active).
Regarding `CCOc1ccc(C(C)(C)COCc2cccc(Oc3ccccc3)c2)cc1`, the “activity change, negative = cytotoxicity” value was -2.12% (inactive).
On to `CCOCn1c(-c2ccc(Cl)cc2)c(C#N)c(Br)c1C(F)(F)F`, for which the Potency is 22.9 µM (active).
As to `O=C(N[C@H]1N=C(c2ccccc2F)c2cccc3c2N(CC3)C1=O)c1cc2ccccc2[nH]1`, the “activity change, negative = cytotoxicity” value was 0.336% [at 30.3 µM] (inactive).
The same measure, in the same setting: then `CCC1(C2=NCCN2)Cc2ccccc2O1` (configuration not stated), with 3.97% [at 30.3 µM] (inactive); and `ClSC(Cl)(Cl)Cl`, with 5.06% (inactive).
Regarding `CCOP(=S)(OCC)Oc1cc(C)nc(N(CC)CC)n1`, the “activity change, negative = cytotoxicity” value was -5.54% (inactive).
`Nc1ccc2c(c1)Cc1ccccc1-2`: the “activity change, negative = cytotoxicity” value was -1.43% (inactive).
Still for that read-out and setting: the figure for `C[C@@H]1CC2=CC(=O)CC[C@@H]2[C@H]2CC[C@@]3(C)[C@@H](CC[C@]3(C)O)[C@@H]21` is -2.69% [at 30.3 µM] (inactive).
`COC(=O)c1ccccc1S(=O)(=O)NC(=O)N(C)c1nc(C)nc(OC)n1`: the “activity change, negative = cytotoxicity” value was -0.681% (inactive).
Same read-out and setting: the figure for `CC(Cc1ccccc1)NCc1ccccc1Cl` (configuration not stated) is -1.75% [at 30.3 µM] (inactive); for `CC(C)(C)c1ccc(CSc2cnn(C(C)(C)C)c(=O)c2Cl)cc1` it is 3.59% (inactive); for `CNN` it is -4.21% (inactive).
Regarding `C=C1C[C@@H]2[C@H](CC[C@]3(C)C(=O)CC[C@@H]23)[C@@]2(C)C=CC(=O)C=C12`, the “activity change, negative = cytotoxicity” value is 21.2% [at 30.3 µM] (inactive).
Same read-out and setting: then `C=CCOC(C)=O`, with -2.39% (inactive).
As to `Cc1ccc(-c2c(Cl)nc(C#N)n2S(=O)(=O)N(C)C)cc1`, the “activity change, negative = cytotoxicity” value is 18.6% (inactive).
On the same count and under the same terms, the figure for `FC(F)OC(F)(F)C(F)Cl` (configuration not stated) is -11% (inactive).
